# In PubChem BioAssay AID1672 (Johns Hopkins Ion Channel Center, 2009):
# The whole screen tested about 310,000 compounds, of which about 2,600 (0.84%) were called active.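 How the source made its calls: active means fluorescence ratio B-score at or below minus 3 SD of library scores, with starting-brightness B-score within 2 SD (cut at about -4.2 in these data); inactive means the rest.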 The list comes from a sample in which actives are over-represented; it also holds similar structures and randomly drawn compounds.
# Target: Inward rectifier potassium channel 2 (Mus musculus) (UniProt P35561)
# Test: inhibitors of mouse Kir2.1 inward-rectifier potassium channel (AID 1672);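 further: channel flux triggered by added potassium and thallium sulfate stimulus; B-score of peak minus minimum fluorescence over baseline after thallium stimulus; more negative B-score means stronger Kir2.1 block with less thallium influx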
# Conditions: HEK293-Kir2.1, FluxOR thallium flux fluorescence; at 10 µM; stronger effect = lower value
# Sequence of Inward rectifier potassium channel 2 (Mus musculus) (P35561 whole entry, looked up): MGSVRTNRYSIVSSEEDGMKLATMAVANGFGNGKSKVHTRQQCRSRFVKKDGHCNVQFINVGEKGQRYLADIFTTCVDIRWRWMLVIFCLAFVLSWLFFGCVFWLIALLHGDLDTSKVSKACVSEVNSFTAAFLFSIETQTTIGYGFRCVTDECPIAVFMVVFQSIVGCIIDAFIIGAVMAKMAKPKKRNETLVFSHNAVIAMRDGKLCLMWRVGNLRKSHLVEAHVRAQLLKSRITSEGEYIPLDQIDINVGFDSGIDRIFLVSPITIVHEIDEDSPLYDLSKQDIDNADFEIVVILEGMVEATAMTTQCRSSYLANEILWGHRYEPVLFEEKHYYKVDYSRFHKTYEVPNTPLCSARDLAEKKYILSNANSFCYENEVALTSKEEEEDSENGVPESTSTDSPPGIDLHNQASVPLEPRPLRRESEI
row,Structure (SMILES),B-score
1,COC(=O)C1=C(c2cc3ccccc3s2)C[C@@H]2CC[C@H]1N2C(=O)NC(C)C,-1.96 (inactive)
2,Clc1ccc2nc3c(c(-c4ccccc4)c2c1)CNCC3,-7.18 (active)
3,COc1ccc(CNCCc2c[nH]c3ccccc23)cc1OC,0.17 (inactive)
4,COc1ccccc1C1=NCc2nnc(CSC)n2-c2ccc(Cl)cc21,0.29 (inactive)
5,O=C(C1CC(=O)N(C2CCCC2)C1)N1CCC2(CC1)OCCO2 (centres undefined),0.05 (inactive)
6,CCOc1ccc(-c2cc(C)[n+](CCN(CC)CC)c(-c3ccc(OCC)cc3)c2)cc1,-4.58 (active)
7,CCOc1cccc(=NC2CCCCC2)c2c(C)[nH]c(C)c12,-6.51 (active)
8,CCN1C(=O)C(=Cc2c(C)n(CC(=O)NCC3CCCO3)c3ccccc23)C(=O)N(CC)C1=S (centres undefined),1.19 (inactive)
9,O=C(Cc1ccccc1[N+](=O)[O-])N1CCN(Cc2ccc3c(c2)OCO3)CC1,0.65 (inactive)
10,CCN1CCN(c2nc3c(c(=O)[nH]2)CCC3)CC1,1.68 (inactive)
11,CCOC(=O)C1(CCc2ccccc2)CCN(Cc2ccco2)CC1,-2.11 (inactive)
12,Oc1cc2c(cc1CN1CCN(c3ccccc3)CC1)OCO2,-0.91 (inactive)
13,Cc1cc2ccccn2c1C(C[N+](=O)[O-])c1c(F)cccc1Cl (centres undefined),-0.86 (inactive)
14,COC(=O)C1=C(c2ccccc2)C[C@@H]2CC[C@H]1N2C(=O)NCc1ccco1,-0.88 (inactive)
15,CCC(C)n1c(O)c(/C=N/Nc2nc3c(c(=O)n(C)c(=O)n3C)n2C)c(=O)[nH]c1=S (centres undefined),1.97 (inactive)
16,O=C(Cc1ccccc1)N1CCN(C2CCCCCC2)CC1,-1.16 (inactive)
17,Cc1nn(-c2ccccc2)c(C)c1NC(=O)COC(=O)Cc1ccccc1,-0.02 (inactive)
18,CN(C)CCN(CC1CCCN(Cc2ccccc2F)C1)C(=O)Cc1ccc(F)c(F)c1 (centres undefined),-0.57 (inactive)
19,COc1ccc(N2C(=O)/C(=C/c3ccco3)C(=O)NC2=S)cc1,-1 (inactive)
20,COc1ccc(CNCCc2ccc3c(c2)OCO3)c(OC)c1OC,0.87 (inactive)
21,COC(=O)C1=C(c2ccccc2)C[C@@H]2CC[C@H]1N2C(=O)N1CCCCC1,-0.79 (inactive)
22,CNCC(O)c1cc(F)c(OCc2ccccc2)c(OCc2ccccc2)c1F (centres undefined),-10.4 (active)
23,CC(c1ccccc1)(c1ccccc1)c1ccncc1,-4.28 (active)
24,CN(c1ccccc1)c1ccc([N+](=O)[O-])c2nonc12,-1.89 (inactive)
